Measured values from PubChem BioAssay AID1159580 (chemical genetic matrix, 2015).
The whole screen tested about 5,500 compounds, of which about 2,000 (36%) were called active. Inconclusive results (about 18%) are left out. No stated cut-off is given here; in the data, active means normalized growth mostly below about 0.91 (no sharp cut-off); inconclusive means no clear call, values can overlap the other calls; inactive means mostly above about 0.92. The list shows a part of the results.

Test: chemical genetic growth profiling, strain panel (AID 1159580);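 further: tested at 20 µM; growth read once vehicle control cultures reached saturation at 30 °C; 1 = growth at the plate median or of vehicle wells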
Conditions: growth OD
[1] = S. cerevisiae deletion strains, locus YDL101C, strain DUN1, stronger effect = lower value
[2] = S. cerevisiae deletion strains, locus YDR150W, strain NUM1, stronger effect = lower value
[3] = S. cerevisiae deletion strains, locus YGR078C, strain PAC10, stronger effect = lower value
[4] = S. cerevisiae deletion strains, locus YHR030C, strain SLT2, stronger effect = lower value
[5] = S. cerevisiae deletion strains, locus YMR263W, strain SAP30, stronger effect = lower value
[6] = S. cerevisiae deletion strains, locus YNL128W, strain TEP1, stronger effect = lower value
[7] = S. cerevisiae deletion strains, locus YNL153C, strain GIM3, stronger effect = lower value
[8] = S. cerevisiae deletion strains, locus YPL055C, strain LGE1, stronger effect = lower value
[9] = S. cerevisiae deletion strains, locus YAR019C, strain CDC15, stronger effect = lower value
[10] = S. cerevisiae deletion strains, locus YBL105C, strain PKC1, stronger effect = lower value
[11] = S. cerevisiae deletion strains, locus YBR135W, strain CKS1, stronger effect = lower value
[12] = S. cerevisiae deletion strains, locus YBR136W, strain MEC1, stronger effect = lower value
[13] = S. cerevisiae deletion strains, locus YBR160W, strain CDC28, stronger effect = lower value
[14] = S. cerevisiae deletion strains, locus YDL017W, strain CDC7, stronger effect = lower value
[15] = S. cerevisiae deletion strains, locus YDL028C, strain MPS1, stronger effect = lower value
[16] = S. cerevisiae deletion strains, locus YDL108W, strain KIN28, stronger effect = lower value
[17] = S. cerevisiae deletion strains, locus YDL132W, strain cdc53, stronger effect = lower value
[18] = S. cerevisiae deletion strains, locus YDL214C, strain PRR2, stronger effect = lower value
[19] = S. cerevisiae deletion strains, locus YDR052C, strain DBF4, stronger effect = lower value
[20] = S. cerevisiae deletion strains, locus YDR054C, strain cdc34, stronger effect = lower value
[21] = S. cerevisiae deletion strains, locus YDR226W, strain ADK1, stronger effect = lower value
[22] = S. cerevisiae deletion strains, locus YDR477W, strain SNF1, stronger effect = lower value
[23] = S. cerevisiae deletion strains, locus YER123W, strain YCK3, stronger effect = lower value
[24] = S. cerevisiae deletion strains, locus YER133W, strain GLC7, stronger effect = lower value
[25] = S. cerevisiae deletion strains, locus YFL009W, strain cdc4, stronger effect = lower value
[26] = S. cerevisiae deletion strains, locus YFL029C, strain CAK1, stronger effect = lower value
[27] = S. cerevisiae deletion strains, locus YFR003C, strain YPI1, stronger effect = lower value
[28] = S. cerevisiae deletion strains, locus YFR019W, strain FAB1, stronger effect = lower value
[29] = S. cerevisiae deletion strains, locus YFR028C, strain CDC14, stronger effect = lower value
[30] = S. cerevisiae deletion strains, locus YGR040W, strain KSS1, stronger effect = lower value
[31] = S. cerevisiae deletion strains, locus YGR052W, strain FMP48, stronger effect = lower value
[32] = S. cerevisiae deletion strains, locus YGR092W, strain DBF2, stronger effect = lower value
[33] = S. cerevisiae deletion strains, locus YHR079C, strain IRE1, stronger effect = lower value
[34] = S. cerevisiae deletion strains, locus YHR082C, strain KSP1, stronger effect = lower value
[35] = S. cerevisiae deletion strains, locus YHR205W, strain SCH9, stronger effect = lower value
[36] = S. cerevisiae deletion strains, locus YIL147C, strain SLN1, stronger effect = lower value
[37] = S. cerevisiae deletion strains, locus YJL095W, strain BCK1, stronger effect = lower value
[38] = S. cerevisiae deletion strains, locus YJL128C, strain PBS2, stronger effect = lower value
[39] = S. cerevisiae deletion strains, locus YJL157C, strain FAR1, stronger effect = lower value
[40] = S. cerevisiae deletion strains, locus YJR016C, strain ILV3, stronger effect = lower value
[41] = S. cerevisiae deletion strains, locus YJR066W, strain TOR1 (second series), stronger effect = lower value
[42] = S. cerevisiae deletion strains, locus YJR066W, strain TOR1, stronger effect = lower value
[43] = S. cerevisiae deletion strains, locus YKL048C, strain ELM1, stronger effect = lower value
[44] = S. cerevisiae deletion strains, locus YKL067W, strain YNK1, stronger effect = lower value
[45] = S. cerevisiae deletion strains, locus YKL101W, strain HSL1, stronger effect = lower value
[46] = S. cerevisiae deletion strains, locus YKL193C, strain SDS22, stronger effect = lower value
[47] = S. cerevisiae deletion strains, locus YKL203C, strain TOR2, stronger effect = lower value
[48] = S. cerevisiae deletion strains, locus YLR113W, strain HOG1, stronger effect = lower value
[49] = S. cerevisiae deletion strains, locus YLR133W, strain CKI1, stronger effect = lower value
[50] = S. cerevisiae deletion strains, locus YLR403W, strain SFP1, stronger effect = lower value
[51] = S. cerevisiae deletion strains, locus YML070W, strain DAK1, stronger effect = lower value
[52] = S. cerevisiae deletion strains, locus YMR001C, strain CDC5, stronger effect = lower value
[53] = S. cerevisiae deletion strains, locus YMR205C, strain PFK2 (second series), stronger effect = lower value
[54] = S. cerevisiae deletion strains, locus YMR277W, strain FCP1, stronger effect = lower value
[55] = S. cerevisiae deletion strains, locus YNL006W, strain LST8, stronger effect = lower value
[56] = S. cerevisiae deletion strains, locus YNL020C, strain ARK1, stronger effect = lower value
[57] = S. cerevisiae deletion strains, locus YNL161W, strain CBK1, stronger effect = lower value
[58] = S. cerevisiae deletion strains, locus YNL183C, strain NPR1, stronger effect = lower value
[59] = S. cerevisiae deletion strains, locus YNL207W, strain RIO2, stronger effect = lower value
[60] = S. cerevisiae deletion strains, locus YNL222W, strain SSU72, stronger effect = lower value
[61] = S. cerevisiae deletion strains, locus YNL307C, strain MCK1 (second series), stronger effect = lower value
[62] = S. cerevisiae deletion strains, locus YOL078W, strain AVO1, stronger effect = lower value
[63] = S. cerevisiae deletion strains, locus YOL136C, strain PFK27, stronger effect = lower value
[64] = S. cerevisiae deletion strains, locus YOR061W, strain CKA2, stronger effect = lower value
[65] = S. cerevisiae deletion strains, locus YOR119C, strain RIO1, stronger effect = lower value
[66] = S. cerevisiae deletion strains, locus YOR231W, strain MKK1, stronger effect = lower value
[67] = S. cerevisiae deletion strains, locus YOR329C, strain SCD5, stronger effect = lower value
[68] = S. cerevisiae deletion strains, locus YPL031C, strain PHO85, stronger effect = lower value
[69] = S. cerevisiae deletion strains, locus YPL153C, strain RAD53, stronger effect = lower value
[70] = S. cerevisiae deletion strains, locus YPL204W, strain HRR25, stronger effect = lower value
[71] = S. cerevisiae deletion strains, locus YPL209C, strain IPL1, stronger effect = lower value
[72] = S. cerevisiae deletion strains, locus YPL256C, strain CLN2, stronger effect = lower value
[73] = S. cerevisiae deletion strains, locus YPR025C, strain CCL1, stronger effect = lower value
[74] = S. cerevisiae deletion strains, locus YPR106W, strain ISR1, stronger effect = lower value
[75] = S. cerevisiae deletion strains, locus YPR111W, strain DBF20, stronger effect = lower value
[76] = S. cerevisiae deletion strains, strain NNK1, stronger effect = lower value
[77] = S. cerevisiae deletion strains, strain TSCII, stronger effect = lower value

Measured: normalized growth

O=C1NC(=S)NC(=O)C1=Cc1cccc2ccccc12
inactive: S. cerevisiae deletion strains, locus YAL013W, strain DEP1, stronger effect = lower value 0.975 | S. cerevisiae deletion strains, locus YBR229C, strain ROT2, stronger effect = lower value 0.989 | S. cerevisiae deletion strains, locus YCL061C, strain MRC1, stronger effect = lower value 0.97 | [1] 0.963 | [2] 0.891 | S. cerevisiae deletion strains, locus YEL061C, strain CIN8, stronger effect = lower value 0.976 | [3] 0.976 | [4] 0.709 | S. cerevisiae deletion strains, locus YHR087W, strain rtc3, stronger effect = lower value 0.913 | S. cerevisiae deletion strains, locus YJR075W, strain HOC1, stronger effect = lower value 0.928 | S. cerevisiae deletion strains, locus YKL190W, strain CNB1, stronger effect = lower value 1 | S. cerevisiae deletion strains, locus YLR039C, strain RIC1, stronger effect = lower value 0.841 | S. cerevisiae deletion strains, locus YLR058C, strain SHM2 (second series), stronger effect = lower value 0.99 | S. cerevisiae deletion strains, locus YLR085C, strain ARP6, stronger effect = lower value 0.907 | S. cerevisiae deletion strains, locus YLR262C, strain YPT6, stronger effect = lower value 0.879 | S. cerevisiae deletion strains, locus YML094W, strain GIM5, stronger effect = lower value 0.954 | S. cerevisiae deletion strains, locus YMR219W, strain ESC1, stronger effect = lower value 0.985 | [5] 0.93 | [6] 0.991 | [7] 0.979 | S. cerevisiae deletion strains, locus YNL298W, strain CLA4 (second series), stronger effect = lower value 0.995 | S. cerevisiae deletion strains, locus YNL322C, strain KRE1, stronger effect = lower value 0.986 | S. cerevisiae deletion strains, locus YNR030W, strain Alg12, stronger effect = lower value 0.988 | [8] 0.92 | S. cerevisiae deletion strains, locus YPL241C, strain CIN2, stronger effect = lower value 0.983 | S. cerevisiae deletion strains, locus YPR135W, strain CTF4, stronger effect = lower value 0.806 | S. cerevisiae strains, strain wild type, stronger effect = lower value 0.998

O=C1/C(=C/c2c[nH]c3ccccc23)CSc2ccccc21
inactive: [9] 0.989 | [10] 0.975 | [11] 0.981 | [12] 0.966 | [13] 0.99 | [14] 0.983 | [15] 0.979 | [1] 0.98 | [16] 0.987 | [17] 0.99 | [18] 0.938 | [19] 0.985 | [20] 0.987 | [21] 0.983 | [22] 0.961 | [23] 0.906 | [24] 0.948 | [25] 0.988 | [26] 0.988 | [27] 0.987 | [28] 0.973 | [29] 0.98 | [30] 0.947 | [31] 1.04 | [32] 0.945 | [4] 1.07 | [33] 1.06 | [34] 1.01 | [35] 0.957 | [36] 0.965 | [37] 1.02 | [38] 0.944 | [39] 0.943 | [40] 0.98 | [41] 0.913 | [42] 1.03 | [43] 0.949 | [44] 0.964 | [45] 0.945 | [46] 0.984 | [47] 1.02 | [48] 1.05 | [49] 0.975 | [50] 0.942 | [51] 0.944 | [52] 0.976 | [53] 0.979 | [54] 0.983 | [55] 0.993 | [56] 0.948 | [57] 0.991 | [58] 1.05 | [59] 0.997 | [60] 0.982 | [61] 0.995 | [62] 0.994 | [63] 0.931 | [64] 0.958 | [65] 0.982 | [66] 1.05 | [67] 0.99 | [68] 0.947 | [69] 0.924 | [70] 0.928 | [71] 0.989 | [72] 1.04 | [73] 0.986 | [74] 0.978 | [75] 0.979 | [76] 0.98 | [77] 0.984

Cc1ccc(OCC(O)C(C)NC(C)C)c2c1CCC2 (centres undefined)
inactive: S. cerevisiae deletion strains, locus YAL040C, strain CLN3, stronger effect = lower value 0.989 | S. cerevisiae deletion strains, locus YCL061C, strain MRC1 (second series), stronger effect = lower value 0.993 | [2] 1.01 | S. cerevisiae deletion strains, locus YDR363W, strain ESC2, stronger effect = lower value 0.961 | S. cerevisiae deletion strains, locus YER002W, strain NOP16, stronger effect = lower value 0.977 | [3] 0.982 | S. cerevisiae deletion strains, locus YGR229C, strain SMI1, stronger effect = lower value 1.01 | [5] 1 | [6] 0.985 | [7] 1 | S. cerevisiae deletion strains, locus YNL175C, strain NOP13, stronger effect = lower value 0.982 | S. cerevisiae deletion strains, locus YNL197C, strain WHI3, stronger effect = lower value 0.972 | S. cerevisiae deletion strains, locus YNL224C, strain SQS1, stronger effect = lower value 1 | S. cerevisiae deletion strains, locus YOR083W, strain WHI5 (second series), stronger effect = lower value 1 | [8] 1

O=C(NC(=S)NNc1ncc(C(F)(F)F)cc1Cl)c1cccs1
active: [9] 0.665 | [10] 0.764 | [11] 0.604 | [12] 0.537 | [13] 0.692 | [14] 0.727 | [15] 0.537 | [1] 0.576 | [16] 0.726 | [17] 0.588 | [18] 0.218 | [19] 0.581 | [20] 0.492 | [21] 0.527 | [22] 0.31 | [23] 0.17 | [24] 0.37 | [25] 0.51 | [26] 0.59 | [27] 0.738 | [28] 0.384 | [29] 0.482 | [30] 0.28 | [31] 0.171 | [32] 0.163 | [4] 0.287 | [33] 0.294 | [34] 0.296 | [35] 0.244 | [36] 0.609 | [37] 0.244 | [38] 0.328 | [39] 0.198 | [40] 0.624 | [41] 0.15 | [42] 0.237 | [43] 0.256 | [44] 0.17 | [45] 0.242 | [46] 0.629 | [47] 0.234 | [48] 0.252 | [49] 0.251 | [50] 0.123 | [51] 0.247 | [52] 0.549 | [53] 0.23 | [54] 0.413 | [55] 0.714 | [56] 0.211 | [57] 0.533 | [58] 0.195 | [59] 0.6 | [60] 0.559 | [61] 0.146 | [62] 0.585 | [63] 0.276 | [64] 0.242 | [65] 0.237 | [66] 0.256 | [67] 0.727 | [68] 0.441 | [69] 0.283 | [70] 0.315 | [71] 0.736 | [72] 0.367 | [73] 0.745 | [74] 0.472 | [75] 0.453 | [76] 0.492 | [77] 0.524
